Laboratory results published in publication PMC4336329 (PLoS ONE, 2015).
The campaign covered roughly 310,000 compounds. About 2,200 (0.71%) showed an effect of 50% or more. The effect is printed as a negative number. What follows is part of a selection rich in strong results, with near analogues and random picks from the rest.

The compounds below were run against human ether-à-go-go-related gene (hERG) potassium channel (human, UniProt Q12809) (assay: primary screen, population patch clamp on CHO cells stably expressing hERG; higher = less effect of the substance).
Method: Briefly, Chinese hamster ovary (CHO) cells stably expressing the hERG channel were dislodged from tissue culture flasks and dispensed into PPC plates. […] During the recording, background leak currents were estimated by a 100 ms step to -80 mV from an initial holding potential of -70 mV and subtracted from the subsequent current measurement. The campaign was conducted in two phases using slight differences in recording protocol. In the first phase, the initial voltage pulse used a 100 ms step to -30 mV from a holding potential of -70 mV, a 2 s conditioning step to +25 mV, and a 2 s test step to -30 mV. During the second phase of the screen, the potential during the conditioning step was raised to +45 mV. In both phases of the campaign, a secondary voltage pulse was applied using the same parameters as the second phase initial pulse. The initial and secondary pulses were applied in the absence of compound, and upon application of 1 μM and 10 μM test concentrations. Small molecule effects on hERG current density were quantified by […].

Sequence of human ether-à-go-go-related gene (hERG) potassium channel (Q12809 whole entry, looked up): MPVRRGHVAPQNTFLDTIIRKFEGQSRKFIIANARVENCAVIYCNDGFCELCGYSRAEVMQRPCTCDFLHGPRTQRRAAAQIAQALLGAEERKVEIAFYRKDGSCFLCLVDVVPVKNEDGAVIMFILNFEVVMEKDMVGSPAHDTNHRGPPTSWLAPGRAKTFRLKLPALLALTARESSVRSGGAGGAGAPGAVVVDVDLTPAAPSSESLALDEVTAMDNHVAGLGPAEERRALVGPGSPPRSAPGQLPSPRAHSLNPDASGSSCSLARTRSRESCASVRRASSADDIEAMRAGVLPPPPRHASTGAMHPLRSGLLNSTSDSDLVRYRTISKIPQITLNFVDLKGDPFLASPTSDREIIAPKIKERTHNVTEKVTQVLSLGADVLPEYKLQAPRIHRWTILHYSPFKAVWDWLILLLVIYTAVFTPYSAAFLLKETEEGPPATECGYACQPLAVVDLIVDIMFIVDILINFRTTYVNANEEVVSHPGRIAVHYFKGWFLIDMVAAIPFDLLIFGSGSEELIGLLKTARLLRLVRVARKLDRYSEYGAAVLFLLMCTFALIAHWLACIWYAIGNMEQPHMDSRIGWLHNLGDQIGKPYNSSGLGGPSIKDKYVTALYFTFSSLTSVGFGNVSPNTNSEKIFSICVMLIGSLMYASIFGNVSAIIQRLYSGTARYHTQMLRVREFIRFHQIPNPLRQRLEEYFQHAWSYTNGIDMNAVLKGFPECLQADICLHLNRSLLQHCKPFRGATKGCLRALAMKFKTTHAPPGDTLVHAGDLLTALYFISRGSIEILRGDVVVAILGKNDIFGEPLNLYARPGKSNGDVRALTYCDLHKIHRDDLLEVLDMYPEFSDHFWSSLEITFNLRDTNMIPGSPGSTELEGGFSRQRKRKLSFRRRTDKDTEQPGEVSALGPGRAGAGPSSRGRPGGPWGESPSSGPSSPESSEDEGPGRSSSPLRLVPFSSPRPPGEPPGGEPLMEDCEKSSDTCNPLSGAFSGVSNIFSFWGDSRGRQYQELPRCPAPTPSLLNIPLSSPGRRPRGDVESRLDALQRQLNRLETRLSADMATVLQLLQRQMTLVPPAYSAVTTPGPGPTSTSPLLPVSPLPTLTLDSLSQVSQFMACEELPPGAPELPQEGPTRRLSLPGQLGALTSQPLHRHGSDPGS

Point of comparison: `O=C(NC(CC(=O)N1CCN(c2ccccc2O)CC1)c1ccccc1)c1ccccc1Cl` (centres unmarked), “hERG current change (%, negative = inhibition) at 1uM” value -15.6%. Against it:
- Cc1cccc(C)c1OCC(O)CN.Cl.O (centres unmarked) — higher, 10.5%
- COc1ccccc1NC(=O)/C=C1\SCC(=O)N1C — higher, 2.4%
- NC(=O)CSc1nc(-c2ccccc2)c(-c2ccccc2)o1 — higher, 8.48%
- C/C=C1\COC(C(=O)NCc2ccncc2)(C(F)(F)F)C=C1C=C1CCCCC1 (centres unmarked) — higher, 12.8%
- CCCc1n[nH]c2c1/C(=N\OCC)CC(C)(C)C2 — higher, 12.8%
- C=CCN1CCN(C(c2cc(OC)ccc2OC)c2nnnn2CC2CCCO2)CC1.Cl (centres unmarked) — higher, 12.4%
- Cc1nn(C)c(Cl)c1CN1CCCC(C(=O)Nc2cccc(-n3cccn3)c2)C1 (centres unmarked) — higher, -3.6%
- CN1C(=O)CC(N2CCN(c3ccc(Cl)c(Cl)c3)CC2)C1=O (centres unmarked) — higher, 1.54%
- O=C(CN1CCN(c2ccc([N+](=O)[O-])cc2)CC1)Nc1nccs1 — lower, -29.3%
- O=C(Cc1ccc([N+](=O)[O-])cc1)N1CCN(c2ccc([N+](=O)[O-])cc2)CC1 — lower, -82.5%
- O=C(CCCC(=O)N1CCN(c2ccc([N+](=O)[O-])cc2)CC1)c1ccccc1 — lower, -66%
- O=C(Cc1ccc(F)cc1)N1CCN(c2ccc([N+](=O)[O-])cc2)CC1 — lower, -45.8%
- Cc1ccc(CC(=O)N2CCN(c3ccc([N+](=O)[O-])cc3)CC2)cc1 — lower, -30.4%
- O=C(NC(CC(=O)N1CCN(c2ccccc2)CC1)c1ccccc1)c1ccccc1Cl (centres unmarked) — lower, -19.6%
- O=C(NC(CC(=O)N1CCN(c2ccc([N+](=O)[O-])cc2)CC1)c1ccccc1)c1ccccc1Cl (centres unmarked) — lower, -69%
- O=C(CN1CCN(CC(=O)Nc2ccccn2)CC1)Nc1ccccn1 — higher, -9.95%
- O=C(CN1CCN(c2ccc([N+](=O)[O-])cc2)CC1)Nc1ccccn1 — lower, -75.8%
- O=C(CN1CCN(c2ccc([N+](=O)[O-])cc2)CC1)c1ccccc1 — higher, -9.94%
- O=C(CCCC(=O)N1CCN(c2cccc(Cl)c2)CC1)c1ccccc1 — higher, 1.83%
- Cn1cc(Cl)c(-c2n[nH]c(=S)n2-c2ccccc2)n1 — higher, 14%
- CCOC(=O)c1sc(NC(=O)c2ccc(OC)cc2)nc1C — higher, 15.9%
- CCN(C(=O)C1CC1)C1CCS(=O)(=O)C1 (centres unmarked) — higher, 9.67%
- CCC(C)C(=O)N[C@@H](c1ccccc1)[C@@H](O)C(=O)O[C@H]1C[C@@]2(O)[C@@H](OC(=O)c3ccccc3)C3[C@](C)(C(=O)[C@H](OC(C)=O)C(=C1C)C2(C)C)[C@@H](O)C[C@H]1OC[C@@]31OC(C)=O (some centres unmarked) — higher, 7.34%
- CCOC(=O)COc1ccc(CCNC(C)=O)cc1 — higher, 17.8%
- Cn1c(CSCc2ccccc2Cl)nnc1SCC(=O)Nc1nccs1 — higher, 2.67%
- CC(C)CNS(=O)(=O)c1ccc(CCC(=O)N2CCN(c3ccccc3)CC2)cc1 — lower, -61.5%
- COc1ccc(N2CCN(C(=O)CCCSc3nc4ccccc4[nH]3)CC2)cc1 — lower, -29.6%
- COc1cccc(N2CCN(C(=O)CC(NC(=O)c3ccccc3)c3ccccc3)CC2)c1 (centres unmarked) — lower, -27%
- Cc1cccc(N2CCN(C(=O)CSCc3c(C)noc3C)CC2)c1C — higher, 6.62%
- O=C(CCCSc1nc2ccccc2[nH]1)N1CCN(c2ccc([N+](=O)[O-])cc2)CC1 — lower, -86.9%
- CC(NC(=O)c1ccccc1)c1nc2ccccc2n1Cc1ccc(C#N)cc1 (centres unmarked) — lower, -35.6%
- N#Cc1ccc(CN2CCN(C(=O)CC(NC(=O)c3ccccc3)c3ccccc3)CC2)cc1 (centres unmarked) — lower, -84.7%
- Cc1noc(C)c1CSCC(=O)N1CCN(c2ccc(F)cc2)CC1 — lower, -17.9%
- CCNS(=O)(=O)c1ccc(CCC(=O)N2CCN(c3ccccc3)CC2)cc1 — higher, 3.97%
- O=C(CCCSc1nc2ccccc2[nH]1)N1CCN(c2ccccc2)CC1 — lower, -32.8%
- Cc1noc(C)c1CSCC(=O)N1CCN(c2ccc([N+](=O)[O-])cc2)CC1 — lower, -83.4%
- CC(C)CNS(=O)(=O)c1ccc(CCC(=O)N2CCN(c3ccc(F)cc3)CC2)cc1 — higher, -9.44%
- Cc1ccnc(NC(=O)Cn2cc([N+](=O)[O-])cn2)c1 — higher, 10.4%
- CCOC(=O)c1sc(=S)n(-c2ccccc2)c1N(C(C)=O)C(C)=O — higher, 15.5%
- COc1ccc(S(=O)(=O)N2CCOCC2)cc1NC(=O)CCc1cc(OC)c(OC)c(OC)c1 — higher, 2.32%
- CC(NC(=O)c1cccnc1)C(c1cccs1)N1CCN(C)CC1 (centres unmarked) — higher, 8.63%
- COc1ccc(OCCSc2nc(N)cc(N)n2)cc1 — higher, -5.65%
- CC(=O)OCCNc1cc(SC(C)C)c2nonc2c1[N+](=O)[O-] — higher, 3.63%
- C=CCN1C=C2C(=O)C(C)(OC(=O)CCC(=O)OC)C(=O)C(Br)=C2C=C1c1ccc(OC)cc1 (centres unmarked) — higher, 7.67%
- O=C(Cc1ccccc1[N+](=O)[O-])NCCc1ccc(F)cc1 — higher, 11.3%
- O=C(OCn1nnc2ccccc2c1=O)c1cccc(S(=O)(=O)N2CCOCC2)c1 — higher, 12.9%
- O=C(CCS(=O)(=O)Cc1ccccc1)N1CCN(c2ccc([N+](=O)[O-])cc2)CC1 — lower, -81%
- O=C(CCS(=O)(=O)Cc1ccccc1)N1CCN(c2ccccc2)CC1 — higher, -5.53%
- CSC(=NC#N)N1CCN(c2ccc(Cl)cc2)CC1 — higher, -6.45%
- CC(=O)N1CCN(c2ccc([N+](=O)[O-])cc2)CC1 — lower, -26%
- Cc1ccc(S(=O)(=O)CCC(=O)N2CCN(c3ccc([N+](=O)[O-])cc3)CC2)cc1 — lower, -49.9%
- CSC(=NC#N)N1CCN(c2ccc([N+](=O)[O-])cc2)CC1 — lower, -80.9%
- CC1(C(=O)N2CCN(c3ccccc3)CC2)CC1(Cl)Cl (centres unmarked) — higher, 10.3%
- CSC(=NC#N)N1CCN(c2ccccc2)CC1 — higher, 6.71%
- CC1(C(=O)N2CCN(c3ccc([N+](=O)[O-])cc3)CC2)CC1(Cl)Cl (centres unmarked) — lower, -64.3%
- O=C(CSCc1c(F)cccc1Cl)NCC1CCCO1 (centres unmarked) — higher, -1.83%
- CCn1cc(C2=NC(CCSC)CO2)c2ccccc21 (centres unmarked) — higher, 12%
- Cc1ccc(C2=NN(CC(=O)O)C(=O)CC2)cc1 — higher, -9.99%
- Cc1ccc(C(=O)N2CCN(c3ccc([N+](=O)[O-])cc3-n3cccc3)CC2)cc1 — lower, -16.4%
- COc1cccc(N2CCN(CC(=O)C34CC5CC(CC(C5)C3)C4)CC2)c1 — higher, 14%
- O=C(O)c1ccccc1C(=O)O — higher, 4.51%
- O=C1OC(NC(=O)c2ccccc2)C(n2cc(CO)nn2)=C1Cl (centres unmarked) — higher, -3.22%
- COc1ccc(N(C(=O)Cc2cccs2)C(C(=O)NC2CCCCC2)c2cccn2C)cc1 (centres unmarked) — higher, 9.18%
- N#C/C(=C/c1ccc(Cl)cc1)NC(=O)c1ccccc1 — higher, 12.2%
- COCCn1c(C)cc(C(=O)CSc2nnnn2C2CCCC2)c1C — lower, -58.4%
- CCn1c(C)cc(C(=O)CSc2nnnn2C2CCCC2)c1C — higher, -9.53%
- COCC(C)n1c(C)cc(C(=O)CSc2nnnn2C2CCCC2)c1C (centres unmarked) — higher, 5.12%
- CCOC(=O)C1CCCN(CCC(=O)Nc2c(C(=O)OC)[nH]c3cc(OC)ccc23)C1 (centres unmarked) — lower, -38%
- O=C(CSc1nnc(-c2ccc(O)cc2)o1)Nc1cccc(O)c1 — higher, 17.7%
- Cl.Nc1cc(F)ccc1N1CCCCCC1 — higher, 12.7%
- CN(C)C(=O)C1C2NC(=S)N(c3ccccc3)C1(C)Oc1ccccc12 (centres unmarked) — higher, 2.05%
- O=[N+]([O-])c1ccc(N2CCN(c3ccccc3Cl)CC2)cn1 — higher, -10%
- O=[N+]([O-])c1ccc(N2CCCCC2)cn1 — higher, 13.9%
- O=[N+]([O-])c1ccc(N2CCN(c3cccc(Cl)c3)CC2)cn1 — lower, -59.8%
- CCc1cccc(C)c1NC(=O)CC1Oc2ccc(C)cc2NC1=O (centres unmarked) — higher, 11.9%
- CCCOC(=O)CCCN1C(=O)/C(=C2\SC(=S)N(CCCC(=O)OCCC)C2=O)SC1=S — higher, 16%
- Cc1cc2c(cc1C)C(c1ccsc1)CC(=O)N2 (centres unmarked) — higher, 9.06%
- COc1ccc(CN2CCNC(=O)C2CC(=O)N(C)Cc2nccs2)c(OC)c1 (centres unmarked) — higher, 13.1%
- Cc1ccc(NS(=O)(=O)c2ccc(C(=O)N3CCN(c4ncccn4)CC3)cc2)cc1 — higher, 1.36%
- Cc1ccc(C(=O)N/C(=C\c2cccs2)C(=O)NCc2ccncc2)cc1 — lower, -38.5%
- Cc1ccc(C(=O)N/C(=C\c2ccccc2)C(=O)NCc2cccnc2)cc1 — lower, -41.8%
- COc1ccc(C(=O)N/C(=C/c2ccc(Cl)cc2)C(=O)NCc2ccncc2)cc1 — lower, -38.4%
- O=C(Nc1cccc2ccccc12)/C(=C\c1cccc([N+](=O)[O-])c1)NC(=O)c1cccs1 — lower, -67.7%
- Cc1ccc(C(=O)N/C(=C/c2ccc(F)cc2)C(=O)NCc2ccncc2)cc1 — lower, -78.4%
- O=C(Nc1cccc2ccccc12)/C(=C/c1cccc([N+](=O)[O-])c1)NC(=O)c1cccs1 — lower, -37.8%
- COc1ccc(/C=C(/NC(=O)c2ccc(C)cc2)C(=O)NCc2ccncc2)cc1 — lower, -21.3%
- Cc1ccc(C(=O)N/C(=C\c2ccccc2)C(=O)NCc2ccncc2)cc1 — lower, -77.1%
- Cc1ccc(C(=O)N/C(=C\c2sccc2C)C(=O)NCc2ccncc2)cc1 — higher, -1.07%
- Cc1ccc(NC(=O)/C(=C\c2cccc([N+](=O)[O-])c2)NC(=O)c2cccs2)cc1 — higher, 4.59%
- Cc1ccc(C(=O)N/C(=C\c2ccc(F)cc2)C(=O)NCc2ccncc2)cc1 — lower, -81.2%
- Cc1ccc(C(=O)N/C(=C/c2ccccc2)C(=O)NCc2ccncc2)cc1 — lower, -37.7%
